Bioassay records deposited in PubChem by National Center for Advancing Translational Sciences (NCATS).
Hits are enriched below; roughly 7.3% of the tested compounds scored in any of these assays.
NPC1 promoter act – activates the NPC1 promoter; AID 485313; hit rate 2.4% among 320,000; Huh7 NPC1 promoter luciferase reporter, 24 h; Potency, µM (highest dose often 9.22 µM), without a hit: at the highest dose activation, actives largely listed as activators; also: % of control where 0% means no effect; nearly all actives have a fitted effect of over 60% in size
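Luciferase expression driven by the NPC1 promoter was measured in stably transfected Huh7 cells after a 24 h compound incubation, using a luciferase reagent and a luminescence read.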
ELG1 genotoxic – induces genotoxicity in HEK293T cells with luciferase-tagged ELG1 | HEK293T ELG1-luciferase reporter, luminescence, 16 h | Potency, µM (top dose mostly 46 µM), for the others: at the highest dose activity change, positive = activation, usual class: activators | hit rate 1.3% among 330,000; also: % of control where 0% means no effect; nearly all actives have a fitted effect of over 60% in size
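16 hr compound incubation (37 °C, 5% CO2) of HEK293T cells carrying luciferase-tagged ELG1; luciferase then measured by ONE-Glo luminescence after 30 min at RT.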
Rab9 prom act – activates the Rab9 promoter | AID 485297 | Potency, µM (doses to about 9.22 µM), inactives show top-dose activation, negative = inhibition, most hits filed as activators | hit rate 2.8% among 320,000 | Huh7 Rab9 promoter-luciferase reporter, luminescence, 24 h; also: % of control where 0% means no effect; nearly all actives have a fitted effect of over 60% in size
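Quantitative HTS format; Huh7 Rab9-luciferase reporter cells (1500/well) receive compound 2 h post-plating, incubate 24 h at 37 °C, then get luciferase reagent for 10 min before luminescence reading.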
Luc counter – blocks Kinase-Glo luciferase, a counter-screen artifact; Q27757; Kinase-Glo luciferase, ATP luminescence, 8 min; Potency, µM (titrated, usually from 38.3 µM), for the others: at the highest dose activity change, negative = inhibition, usual class: inhibitors; hit rate 0.28% among 200,000; also: % is scaled to controls: 0 for no effect and ±100 for the full control effect; nearly all actives have a fitted effect of over 60% in size
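Compounds were added to a substrate mix at pH 7.2 (50 mM imidazole, 10 uM ATP, within the enzyme's linear range), followed by Kinase-Glo detection reagent; luminescence was measured after 8 minutes at ambient temperature.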
FLuc counter – inhibits or activates purified firefly luciferase, miR-21 counter-screen; purified FLuc, Km substrates, luminescence inhibition; Potency, µM (titrated, usually from 57.5 µM), for inactives: at the highest dose activity change, negative = inhibition, usual class: inhibitors; hit rate 6.9% among 360,000;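 also: plate controls were vehicle for no effect and reference inhibitor for full effect; nearly all actives have a fitted effect of over 55% in size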
Target sequence (P08659 whole entry, looked up): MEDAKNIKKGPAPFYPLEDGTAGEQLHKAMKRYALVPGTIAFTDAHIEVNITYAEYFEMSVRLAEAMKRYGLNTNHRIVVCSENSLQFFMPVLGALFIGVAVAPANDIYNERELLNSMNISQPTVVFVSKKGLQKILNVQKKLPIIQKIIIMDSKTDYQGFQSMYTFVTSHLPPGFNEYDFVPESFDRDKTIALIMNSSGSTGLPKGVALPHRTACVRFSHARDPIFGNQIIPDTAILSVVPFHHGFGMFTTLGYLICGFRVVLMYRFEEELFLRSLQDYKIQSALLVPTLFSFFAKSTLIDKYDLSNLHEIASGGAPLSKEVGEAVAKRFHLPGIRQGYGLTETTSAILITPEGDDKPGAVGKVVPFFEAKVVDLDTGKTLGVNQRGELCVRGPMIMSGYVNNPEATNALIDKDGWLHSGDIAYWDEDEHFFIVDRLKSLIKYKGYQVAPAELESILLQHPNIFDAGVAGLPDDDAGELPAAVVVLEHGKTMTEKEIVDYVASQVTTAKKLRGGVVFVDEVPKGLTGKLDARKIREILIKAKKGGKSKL
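Purified P. pyralis luciferase, 10 nM final, with Km-level 10 uM D-luciferin and 10 uM ATP in 50 mM Tris acetate pH 7.5, 10 mM Mg acetate, 0.01% Tween-20, 0.05% BSA; 6-point qHTS titration about 60 µM downward; luminescence read.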
SMN2 splice up – increases expression of the SMN2 splice variant. HEK293 SMN2-luciferase splicing reporter, luminescence, 30-36 h. Potency, µM (doses to about 46.1 µM), for inactives: at the top dose activity change, positive = activation, usual class: activators. hit rate 2.8% among 210,000. AID 1458; also: % of control where 0% means no effect; nearly all actives have a fitted effect of over 55% in size
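HEK293 cells carry an SMN2 […]–luciferase reporter in which exon 7 inclusion puts luciferase in frame. Cells were plated 10-12 h before compound addition, then incubated 30-36 h at 37C. ONE-Glo luminescence was read; sodium butyrate at 4.5 mM final served as control.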
An asterisk follows results filed as active. Calls follow the shape of the dose curve; as a rule, active = well fitted curve in the direction sought with a large enough effect; inconclusive = small, poorly fitted or top-dose-only effect, or another doubt; inactive = no such curve, though single readings can be large; an effect the other way counts as inactive or inconclusive. Potency is read from the fitted curve at half-maximal effect.

Screening COc1ccc(C(=O)COC(=O)C(Cc2c[nH]c3ccccc23)NC(=O)c2ccc(C(C)(C)C)cc2)cc1 (stereo not given) returned FLuc counter -5% and SMN2 splice up 11%.
`COC(=O)c1ccc(C2C(C(=O)c3ccco3)=C(O)C(=O)N2c2cc(C)on2)cc1` (stereo not given) gave NPC1 promoter act -7%, ELG1 genotoxic 13%, Rab9 prom act 3% and FLuc counter -1%.
For Cc1ccc(Cn2cccc(-c3nc4ccccc4s3)c2=O)cc1 the results were NPC1 promoter act 2.8µM*, ELG1 genotoxic 6%, Rab9 prom act 2.2µM*, Luc counter 2%, FLuc counter 2.1µM* and SMN2 splice up 7.1µM*.
`Cc1ccc(Nc2c(-c3ccc(N4CCOCC4)cc3)nc3ccc(C)cn23)cc1` gave FLuc counter 0% and SMN2 splice up 6%.
For CCN(CC)CCNCc1cc(Cl)c(OCC(=O)Nc2ccccc2)c(OC)c1 the results were NPC1 promoter act 0%, ELG1 genotoxic -1%, Rab9 prom act -3%, Luc counter 2%, FLuc counter 2% and SMN2 splice up -32%.
Screening COc1ccc(/C=N/Nc2ncccc2[N+](=O)[O-])c(OC)c1 returned NPC1 promoter act inconclusive, ELG1 genotoxic 2.6µM*, Rab9 prom act 3.5µM*, Luc counter 11µM*, FLuc counter 1.1µM* and SMN2 splice up 11µM*.
For COc1ccc(-c2cn3cc([N+](=O)[O-])ccc3n2)cc1OC the results were NPC1 promoter act 26%, ELG1 genotoxic inconclusive, Rab9 prom act inconclusive, Luc counter -9%, FLuc counter 15µM* and SMN2 splice up inconclusive.
Cc1ccccc1Nc1nc(N)nc(COC(=O)c2ccc(O)cc2)n1 was read as NPC1 promoter act -2%, ELG1 genotoxic 2%, Rab9 prom act 16%, Luc counter -3%, FLuc counter -11% and SMN2 splice up 16%.
For COc1cccc(C(=O)Nc2ccc(NC(=O)c3ccco3)nc2)c1 the results were NPC1 promoter act inconclusive, ELG1 genotoxic 19%, Rab9 prom act 4.5µM*, Luc counter -7%, FLuc counter 21µM* and SMN2 splice up inconclusive.
COC(=O)c1c(-n2c(C)cc(C=O)c2C)sc2c1CCCC2 was read as NPC1 promoter act -4%, ELG1 genotoxic 1%, Rab9 prom act 2%, Luc counter -9%, FLuc counter 12µM* and SMN2 splice up -21%.
Cc1cc(C)c(C(CC(=O)c2cccs2)C(C#N)C#N)c(C)c1 (stereo not given) was read as NPC1 promoter act inconclusive, ELG1 genotoxic 18µM*, Rab9 prom act 3.5µM*, Luc counter 2%, FLuc counter 12µM* and SMN2 splice up inconclusive.
CC(C)(C)N=C1NN=C(c2cc3ccccc3o2)CS1 was read as NPC1 promoter act 0.63µM*, ELG1 genotoxic inconclusive, Rab9 prom act 0.4µM* and FLuc counter 1.9µM*.
CN1CCN(C(=O)CN(C2CCCCC2)S(=O)(=O)c2ccc(Br)cc2)CC1 was read as NPC1 promoter act -1%, ELG1 genotoxic 2%, Rab9 prom act -1% and FLuc counter -1%.
`CSc1ccc(C=O)cc1` gave NPC1 promoter act -3%, ELG1 genotoxic -1%, Rab9 prom act 7%, FLuc counter 1% and SMN2 splice up 0%.
Screening CCOc1ccc(C(=O)N2CCc3ccccc32)cc1 returned NPC1 promoter act 3.5µM*, ELG1 genotoxic inconclusive, Rab9 prom act 0.89µM* and FLuc counter 15µM*.
`COCC(=O)Nc1ccccc1C(=O)Nc1ccc(OC)cc1` gave NPC1 promoter act inconclusive, ELG1 genotoxic inconclusive, Rab9 prom act 2.8µM*, Luc counter 0%, FLuc counter 1% and SMN2 splice up inconclusive.
COc1ccccc1CC(=O)Nc1ccc(NC(=O)c2cccs2)cc1 was read as NPC1 promoter act 1%, ELG1 genotoxic 15%, Rab9 prom act 15% and FLuc counter 1%.
CCN1CCN(C(c2ccccc2Cl)c2c(O)cc(C)n(Cc3ccco3)c2=O)CC1 (stereo not given) was read as FLuc counter -16%.
`Cc1cccc(/C=N/NC(=O)Cc2ccc(Cl)cc2)c1O` gave NPC1 promoter act 4%, ELG1 genotoxic inconclusive, Rab9 prom act -2% and FLuc counter -2%.
Screening Cc1ccc(NC(=O)C(=O)c2c[nH]c3ccccc23)cc1 returned NPC1 promoter act 0.63µM*, ELG1 genotoxic inconclusive, Rab9 prom act 0.79µM* and FLuc counter 1.5µM*.
For C/C(=N\NC(=O)c1cccs1)c1ccc2c(c1)OCO2 the results were NPC1 promoter act inconclusive, ELG1 genotoxic inconclusive, Rab9 prom act inconclusive, Luc counter -1%, FLuc counter inconclusive and SMN2 splice up inconclusive.
For CCOCCNC(=O)c1ccccc1C(=O)NCCOCC the results were NPC1 promoter act 2%, ELG1 genotoxic -2%, Rab9 prom act -4%, Luc counter -6%, FLuc counter 3% and SMN2 splice up -10%.
Cc1cccc(S(=O)(=O)Nc2ccc(-c3cn4ccccc4n3)cc2)c1 was read as NPC1 promoter act 27%, ELG1 genotoxic 10%, Rab9 prom act inconclusive, Luc counter 2%, FLuc counter 17µM* and SMN2 splice up inconclusive.
COc1ccc(Nc2nc(N)nc(CSc3nnc(N)s3)n2)cc1 was read as NPC1 promoter act inconclusive, ELG1 genotoxic inconclusive, Rab9 prom act inconclusive, Luc counter -6%, FLuc counter inconclusive and SMN2 splice up 25%.
Cc1ccc(NC(=O)c2ccccc2NC(=O)c2cccs2)cc1 was read as NPC1 promoter act -9%, ELG1 genotoxic 4%, Rab9 prom act 4% and FLuc counter inconclusive.
For COc1cc(C(=O)Nc2ccc(C(F)(F)F)cc2)ccc1OCC(=O)N1CCOCC1 the results were NPC1 promoter act 17%, ELG1 genotoxic 0%, Rab9 prom act 20% and FLuc counter 6.7µM*.
For CC(=O)Nc1cccc(/C(C)=N/NC(=S)NC(C)C)c1 the results were NPC1 promoter act 16%, ELG1 genotoxic 4%, Rab9 prom act 29%, Luc counter 0%, FLuc counter 24µM* and SMN2 splice up 24%.
